Measured values published in PubChem BioAssay (NCI).
Several values for one entry are separate records, joined by “and”; a condition that tells them apart may be missing. Identical values can stand only once. About 79,000 compounds went through this panel and 15% of them were active in at least one assay; those are over-represented in the sample as a whole. Some compounds were tested as several samples or in several runs, with calls that do not always agree. Activity calls are given as the source filed them. No stated cut-off is given here; in the data, active means growth inhibition above about 70%; inactive means the rest.

Legend:
[1] = NCI Yeast Anticancer Drug Screen. Data for the rad50 strain (AID 155);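 further: 0% = growth of vehicle-only cultures of the same strain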; conditions: S. cerevisiae rad50 strain growth inhibition, stronger effect = higher value
Method in brief: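 Yeast carrying a defined DNA repair defect were exposed to test compounds, and growth was compared with vehicle-treated controls to give percent inhibition.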

[2] = NCI Yeast Anticancer Drug Screen. Data for the mec2-1 strain (AID 157); conditions: S. cerevisiae mec2-1 strain, stronger effect = higher value
Method in brief: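 Yeast mec2-1 mutant treated with compound. Readout: growth inhibition vs vehicle controls.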

[3] = NCI Yeast Anticancer Drug Screen. Data for the sgs1 mgt1 strain (AID 161);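 further: 0% = growth of cultures given vehicle only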; conditions: S. cerevisiae sgs1 mgt1 strain, stronger effect = higher value
Method in brief: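 Test agents were incubated with a DNA-repair-mutant yeast strain. Growth was then read and compared against vehicle-treated controls.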

[4] = NCI Yeast Anticancer Drug Screen. Data for the cln2 rad14 strain (AID 165);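 further: 0% = growth equal to vehicle treated cultures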; conditions: S. cerevisiae cln2 rad14 strain, stronger effect = higher value
Method in brief: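 cln2 rad14 yeast strain; compound exposure; growth inhibition read vs vehicle controls.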

[5] = NCI Yeast Anticancer Drug Screen. Data for the bub3 strain (AID 167); conditions: S. cerevisiae bub3 mutant strain, stronger effect = higher value
Method in brief: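 Compounds were applied to a genetically altered yeast strain carrying a cell-cycle control defect. Growth inhibition was scored against vehicle-treated controls.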

[6] = NCI Yeast Anticancer Drug Screen. Data for the mlh1 rad18 strain (AID 175); conditions: S. cerevisiae mlh1 rad18 strain growth inhibition, stronger effect = higher value
Method in brief: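 Yeast w/ defined DNA-repair lesions; compound exposure; growth vs vehicle controls → % inhibition.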

[7] = at 5.0 µM (retest, dose inferred, filed as 0.5)
[8] = at 50.0 µM (retest, dose inferred, filed as 5.0)

Structure (SMILES)	growth inhibition [1, 7]	growth inhibition [1, 8]	growth inhibition ([1]; at 50.0 µM)	growth inhibition [2, 7]	growth inhibition [2, 8]	growth inhibition ([2]; at 50.0 µM)	growth inhibition [3, 7]	growth inhibition [3, 8]	growth inhibition ([3]; at 50.0 µM)	growth inhibition [4, 7]	growth inhibition [4, 8]	growth inhibition ([4]; at 50.0 µM)	growth inhibition [5, 7]	growth inhibition [5, 8]	growth inhibition ([5]; at 50.0 µM)	growth inhibition [6, 7]	growth inhibition [6, 8]	growth inhibition ([6]; at 50.0 µM)
CN1CC(C(=O)NC2(C)OC3(O)C4CCCN4C(=O)C(Cc4ccccc4)N3C2=O)C=C2c3cccc4[nH]cc(c34)CC21 (configuration not stated)	26% (inactive) and -4% (inactive)	35% (inactive) and 23% (inactive)	8.55% (inactive) and 49.2% (inactive)	6% (inactive) and -1% (inactive)	14% (inactive) and 29% (inactive)	6.75% (inactive) and 70.6% (active)	4% (inactive) and -2% (inactive)	12% (inactive) and 50% (inactive)	-9.3% (inactive) and 61.7% (inactive)	-15% (inactive) and 1% (inactive)	22% (inactive) and 15% (inactive)	-11.6% (inactive) and 40.9% (inactive)	-24% (inactive) and 2% (inactive)	4% (inactive) and 30% (inactive)	8.25% (inactive) and 57% (inactive)	2% (inactive) and -3% (inactive)	33% (inactive) and 65% (inactive)	51.1% (inactive) and 73% (active)
O=C1C(=O)c2ccccc2-c2ccccc21.O=C1C(=O)c2ccccc2-c2ccccc21.[Hg]	100% (active)	96% (active)	12.2% (inactive)	100% (active)	97% (active)	-7.3% (inactive)	100% (active)	96% (active)	-6.8% (inactive)	100% (active)	97% (active)	29.8% (inactive)	100% (active)	96% (active)	-13.8% (inactive)	98% (active)	93% (active)	12.3% (inactive)
O=C(O)C(O)(c1ccccc1)C1(O)CCCCC1 (configuration not stated)	-147% (inactive)	-173% (inactive)	1.7% (inactive)	-47% (inactive)	-54% (inactive)	7.95% (inactive)	-53% (inactive)	-64% (inactive)	17.2% (inactive)	-54% (inactive)	-61% (inactive)	3.15% (inactive)	-64% (inactive)	-83% (inactive)	-3.65% (inactive)	-114% (inactive)	-127% (inactive)	50.3% (inactive)
CC(=O)[O][Hg][c]1cc2c(cc1O)Cc1cc([N+](=O)[O-])ccc1-2	95% (active)	98% (active)	93.5% (active)	99% (active)	99% (active)	98% (active)	99% (active)	99% (active)	86.2% (active)	76% (active)	98% (active)	94.1% (active)	99% (active)	98% (active)	97.6% (active)	99% (active)	99% (active)	96.5% (active)
[Se]C(=NCc1ccccc1)NCc1ccccc1	29% (inactive)	61% (inactive)	93.3% (active)	4% (inactive)	15% (inactive)	6.1% (inactive)	2% (inactive)	19% (inactive)	19.2% (inactive)	-1% (inactive)	-7% (inactive)	-102% (inactive)	3% (inactive)	18% (inactive)	46.2% (inactive)	8% (inactive)	29% (inactive)	52.4% (inactive)
O=P(Nc1ccccc1)(Oc1ccccc1)N1CCN(c2ccccc2)CC1 (configuration not stated)	0% (inactive)	97% (active)	71.2% (active)	-29% (inactive)	96% (active)	80.7% (active)	-32% (inactive)	97% (active)	84.5% (active)	22% (inactive)	96% (active)	85.9% (active)	14% (inactive)	96% (active)	87.2% (active)	-1% (inactive)	96% (active)	86.5% (active)
COC12C(COC(C)=O)C3=C(C(=O)C(C)=C(N4CCCCC4)C3=O)N1CC1NC12 (configuration not stated)	93% (active)	97% (active)	89.5% (active)	96% (active)	95% (active)	91.7% (active)	79% (active)	97% (active)	90.5% (active)	93% (active)	97% (active)	86.6% (active)	67% (inactive)	96% (active)	88% (active)	98% (active)	97% (active)	90% (active)
C[C@]12CC[C@H]3[C@@H](C[C@@H](F)C4=CC(=O)CC[C@@]43C)[C@@H]1CC[C@@H]2O	7% (inactive)	46% (inactive)	56.2% (inactive)	3% (inactive)	58% (inactive)	7.4% (inactive)	4% (inactive)	93% (active)	56% (inactive)	-2% (inactive)	30% (inactive)	6.75% (inactive)	0% (inactive)	80% (active)	34% (inactive)	15% (inactive)	86% (active)	30.1% (inactive)
Cc1nc2c(Br)cc(Br)cc2c(=O)n1-c1ccccc1N	19% (inactive)	22% (inactive)	63% (inactive)	15% (inactive)	17% (inactive)	9.45% (inactive)	13% (inactive)	24% (inactive)	63.8% (inactive)	18% (inactive)	37% (inactive)	19.4% (inactive)	3% (inactive)	4% (inactive)	70.2% (active)	37% (inactive)	34% (inactive)	46.2% (inactive)
